Among the data in PubChem BioAssay are outcome, potentiation and activation values, retold here.

For part of these data: Measured potencies and affinities stand elsewhere. Calls of active or inactive are those of the source.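 How the source made its calls, unless noted: active means compound raising the membrane signal above positive-control mean plus 3 SD in both repeats, and a primary screen hit; inactive means the rest.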

The test system of assay [1] is TRPC4 beta (transient receptor potential cation channel C4), mouse. As to the kind of experiment: activators of mouse TRPC4 channel, confirmation, cell-based, Fluo4 calcium, HEK293 TRPC4beta/mu-opioid, duplicates, 10 µM (AID 2426;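 active means fluorescence ratio normalized to control raised more than 50% in primary screen plus both repeat runs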). Conditions: Fluo4 calcium fluorescence, at 10 µM; hits give high values.
Assay [2] deals with transient receptor potential cation channel C4 beta (TRPC4), mouse. As to the kind of experiment: activators of mouse TRPC4 channel, confirmation, cell-based, second round, Fluo4, HEK293 TRPC4beta/mu-opioid, 1 µM (AID 2461;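 active means primary screen active and over 50% activation in each of two duplicate runs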). Conditions: Fluo4 calcium fluorescence, at 1 µM; hits give high values.
For assay [3], the system named is TRPC4 (transient receptor potential cation channel C4 beta), mouse. As to the kind of experiment: positive allosteric modulators of mouse TRPC4, confirmation, cell-based, second round, Fluo-4, HEK293 TRPC4beta/mu-opioid, 1 µM (AID 2554;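 active means primary screen hit whose fluorescence ratio, in both repeats, exceeds the weak agonist control mean by 3 SD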). Conditions: DAMGO EC20, Fluo-4 calcium flux, at 1 µM; hits give high values.
Assay [4] relates to TRPC4 beta (transient receptor potential cation channel C4), mouse. As to the kind of experiment: positive allosteric modulators of mouse TRPC4, confirmation, cell-based, Fluo-4, HEK293 TRPC4beta/mu-opioid (AID 2555;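 active means primary screen hit whose calcium fluorescence ratio, in both repeats, exceeds the weak agonist control mean by 3 SD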). Conditions: DAMGO EC20, Fluo-4 calcium flux, at 10 µM; hits give high values.
Assay [5] deals with Short transient receptor potential channel 4 (Mus musculus) (UniProt Q9QUQ5). As to the kind of experiment: inhibitors of mouse TRPC4 channel, confirmation, cell-based, Fluo4, HEK293 TRPC4beta/mu-opioid (AID 2636;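 active means calcium signal cut by more than 3 SD below the full-agonist control yet still positive, in both repeats and the earlier primary screen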). The settings on record: DAMGO, Fluo4 calcium flux, at 10 µM; hits give high values.
Assay [6] shares this target. As to the kind of experiment: inhibitors of mouse TRPC4 channel, confirmation, cell-based, second round, Fluo4, HEK293 TRPC4beta/mu-opioid, 1 µM (AID 2637;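 active means calcium signal ratio cut to more than 3 SD under the fully stimulated control mean yet still positive, in both repeats and the primary screen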). The settings on record: Fluo4 calcium flux, DAMGO, at 1 µM; hits give high values.
The target is the same in assay [7]. As to the kind of experiment: mouse TRPC4 channel activators, dose response, cell-based, HEK293 TRPC4/mu-opioid, Fluo-4 calcium (AID 434937;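 active means primary screen activator hit with a dose response curve and TRPC4 channel activation at any tested dose; inactive means no activation, no dose response, or not a primary hit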).
The target is the same in assay [8]. Kind of assay: TRPC4 positive allosteric modulators, dose response, cell-based, HEK293 TRPC4/mu-opioid, Fluo-4 calcium, EC20 DAMGO (AID 434941;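 active means earlier screen potentiator hit that boosts the TRPC4 ion channel at some dose, with a dose response; inactive means no potentiation, no dose response, or not a prior hit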;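 further: calcium entry triggered by an EC20 dose of DAMGO at the co-expressed mu-opioid receptor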).
Assay [9] has the same target. Kind of assay: mouse TRPC4 channel inhibitors, dose response, cell-based, HEK293 TRPC4/mu-opioid, Fluo-4 calcium (AID 434942;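 active means primary screen inhibitor hit that blocks the TRPC4 channel at some tested dose, yielding a dose curve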).
Assay [10] deals with Short transient receptor potential channel 6 (Mus musculus) (UniProt Q61143). Kind of assay: inhibition of mouse TRPC6 channel, confirmation, selectivity assay for TRPC4 inhibitor project, cell-based, HEK293, membrane potential dye, duplicate (AID 434948;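 active means active in primary screen and both duplicates, each dropping signal beyond three positive-control SD with fluorescence still positive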). The settings on record: HEK293 TRPC6, membrane potential dye fluorescence, at 10 µM, stimulated with maximal-effect acetylcholine; hits give high values.

Assay [11] shares this target. Kind of assay: activation of mouse TRPC6 channel, confirmation, selectivity assay for TRPC4 activator project, cell-based, HEK293, membrane potential dye, duplicate (AID 434950;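 active means membrane potential signal rise above negative control mean plus 3 SD in both duplicates, also active in the earlier TRPC4 screen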;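 on activation: 0% = buffer only wells and 100% = acetylcholine maximal-effect wells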). The settings on record: HEK293 TRPC6, membrane potential fluorescence, at 10 µM; hits give high values.
Assay [12] shares this target. As to the kind of experiment: TRPC6 potentiation by TRPC4 potentiator hits, confirmation, selectivity assay for TRPC4 potentiator project, HEK293 cells, membrane potential dye, duplicate (AID 434952). Conditions: HEK293 TRPC6, membrane potential dye fluorescence, at 10 µM, maximal acetylcholine added after compound; hits give high values.
For assay [13], the target named is Short transient receptor potential channel 4 (Mus musculus) (UniProt Q9QUQ5). As to the kind of experiment: calcium flux activators in TRPC4/5HT1a cells, counter-screen for TRPC4 activator project, cell-based, second counter screen, HEK293 TRPC4/5HT1a, Fluo-4 (AID 434977;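 active means calcium signal rise above buffer-control mean plus 5 SD in both duplicates, and also a hit in the primary screen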). The settings on record: Fluo-4 calcium flux, at 10 µM; hits give high values.
Assay [14] can be described thus: calcium flux inhibitors in TRPC4/5HT1a cells, confirmation, counter-screen for TRPC4 inhibitor project, cell-based, second counter screen, HEK293 TRPC4/5HT1a, Fluo-4 (AID 434978;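 active means primary screen active whose calcium signal fell more than 3 SD beyond the full-serotonin control mean in both duplicate plates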;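 further: serotonin given first at submaximal then at maximal dose after compound preincubation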). The settings on record: Fluo-4 calcium flux, at 10 µM, serotonin added to trigger calcium flux; hits give high values.
The subject of assay [15] is TRPC4 (mouse), co-expressed with 5HT1a in HEK293. As to the kind of experiment: calcium flux potentiators in TRPC4/5HT1a cells, confirmation, counter-screen for TRPC4 potentiator project, cell-based, second counter screen, HEK293 TRPC4/5HT1a, Fluo-4 (AID 434979;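 active means signal rise over 3 SD above mean of control wells given weak agonist, in both repeats and first screen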). The settings on record: Fluo-4 calcium flux, at 10 µM, serotonin added at its EC20 dose; hits give high values.

A short description of assay [16]: calcium flux activation in mu-opioid HEK293 cells, confirmation, counter-screen for TRPC4 activator project, cell-based, HEK293 mu-opioid receptor line (AID 449723;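 active means hit in primary screen, with calcium signal over 5 SD above buffer well mean in both duplicates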;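 further: counter screen cells carry the mu-opioid receptor alone and lack TRPC4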). Conditions: Fluo-4 calcium fluorescence, at 10 µM; hits give high values.
The nature of assay [17]: calcium flux enhancement in mu-opioid HEK293 cells, confirmation, counter-screen for TRPC4 allosteric potentiator project, cell-based, HEK293 mu-opioid receptor line (AID 449724;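 active means calcium signal rise more than 3 SD above the low-dose agonist control mean, in both duplicate plates and the primary screen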;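 further: HEK293 cells carrying mu-opioid receptor only with no TRPC4 channel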). The settings on record: Fluo-4 calcium flux, at 10 µM, compound added before EC20 DAMGO stimulus; hits give high values.

Chain of Short transient receptor potential channel 6 (Mus musculus) (Q61143 whole entry, looked up): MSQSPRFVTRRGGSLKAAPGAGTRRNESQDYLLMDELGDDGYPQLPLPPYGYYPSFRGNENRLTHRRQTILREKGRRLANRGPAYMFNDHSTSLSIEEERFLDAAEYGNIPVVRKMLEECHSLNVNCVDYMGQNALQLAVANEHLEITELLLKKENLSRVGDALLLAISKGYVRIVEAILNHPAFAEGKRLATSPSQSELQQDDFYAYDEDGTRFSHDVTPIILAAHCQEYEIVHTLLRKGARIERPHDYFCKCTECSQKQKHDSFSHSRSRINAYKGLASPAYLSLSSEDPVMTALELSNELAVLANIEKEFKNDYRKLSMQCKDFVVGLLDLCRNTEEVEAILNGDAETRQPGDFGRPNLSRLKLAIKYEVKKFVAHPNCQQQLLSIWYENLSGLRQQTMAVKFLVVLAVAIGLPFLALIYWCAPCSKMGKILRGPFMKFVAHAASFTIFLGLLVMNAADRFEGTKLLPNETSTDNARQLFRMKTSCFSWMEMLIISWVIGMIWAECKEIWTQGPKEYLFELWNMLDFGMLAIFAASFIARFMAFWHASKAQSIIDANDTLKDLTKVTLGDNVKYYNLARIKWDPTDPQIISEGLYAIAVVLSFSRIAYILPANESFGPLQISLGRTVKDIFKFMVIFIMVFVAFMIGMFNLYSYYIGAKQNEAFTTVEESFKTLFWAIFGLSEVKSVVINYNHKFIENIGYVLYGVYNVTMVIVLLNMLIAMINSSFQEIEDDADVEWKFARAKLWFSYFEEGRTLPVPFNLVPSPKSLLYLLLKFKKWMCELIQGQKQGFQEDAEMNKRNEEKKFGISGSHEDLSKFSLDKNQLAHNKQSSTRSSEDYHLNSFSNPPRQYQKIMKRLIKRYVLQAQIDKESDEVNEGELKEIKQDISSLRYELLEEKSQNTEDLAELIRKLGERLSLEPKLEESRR
Chain of Short transient receptor potential channel 4 (Mus musculus) (Q9QUQ5 whole entry, looked up): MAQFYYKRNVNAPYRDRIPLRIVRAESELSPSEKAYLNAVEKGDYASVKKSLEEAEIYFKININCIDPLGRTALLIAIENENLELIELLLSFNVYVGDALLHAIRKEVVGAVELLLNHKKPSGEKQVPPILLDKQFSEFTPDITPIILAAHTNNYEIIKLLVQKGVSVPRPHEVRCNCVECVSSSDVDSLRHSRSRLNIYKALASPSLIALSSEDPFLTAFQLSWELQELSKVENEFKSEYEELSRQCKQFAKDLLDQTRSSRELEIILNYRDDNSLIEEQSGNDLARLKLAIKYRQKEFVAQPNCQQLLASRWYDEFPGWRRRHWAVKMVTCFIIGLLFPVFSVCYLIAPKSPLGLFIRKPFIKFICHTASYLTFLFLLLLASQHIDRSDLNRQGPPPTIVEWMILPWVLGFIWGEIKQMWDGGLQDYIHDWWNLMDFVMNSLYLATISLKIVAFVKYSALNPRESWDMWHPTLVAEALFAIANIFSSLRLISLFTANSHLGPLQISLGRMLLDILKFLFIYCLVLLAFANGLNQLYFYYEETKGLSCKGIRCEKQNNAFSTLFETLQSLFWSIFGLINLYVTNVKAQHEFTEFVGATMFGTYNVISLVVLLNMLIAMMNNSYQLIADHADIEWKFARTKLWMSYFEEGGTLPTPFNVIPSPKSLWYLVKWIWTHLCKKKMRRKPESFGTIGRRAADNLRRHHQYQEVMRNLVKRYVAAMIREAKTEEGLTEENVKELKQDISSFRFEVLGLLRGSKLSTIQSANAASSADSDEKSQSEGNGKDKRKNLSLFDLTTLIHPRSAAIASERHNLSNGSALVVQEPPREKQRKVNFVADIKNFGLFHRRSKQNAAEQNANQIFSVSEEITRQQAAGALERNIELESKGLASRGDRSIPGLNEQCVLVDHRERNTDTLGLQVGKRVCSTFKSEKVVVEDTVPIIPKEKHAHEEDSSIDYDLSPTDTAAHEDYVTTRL

As to `CCOC(=O)C1=C(C)N(c2ccccc2)C(=O)NC1c1cccc([N+](=O)[O-])c1` (stereo not given), the outcome in assay [1], in assay [2], in assay [3], in assay [4], in [5] and in assay [6] was inactive. Also, the outcome in assay [7], in assay [8], in assay [9], in assay [10], in [11] and in assay [12] was inactive. Also, the result in assay [13], in [14], in [16] and in [17] was inactive. Further, the potentiation in [15] was 9.17% (active).

As for `CCCC1=C(C(=O)OCC)C(c2cc(Cl)cc(OC)c2OCC(=O)OCC)NC(=O)N1` (stereo not given), the result in [1], in [2], in [3], in assay [5], in [6] and in [7] was inactive. Further, the result in assay [8], in [9], in assay [10], in assay [11], in assay [12] and in assay [13] was inactive. Besides, the outcome in [14], in assay [16] and in assay [17] was inactive. Besides, the potentiation in assay [4] was 22% (active); in assay [15], 5.72% (active).

As to `Cc1ccc(CNC(=O)CCC2CCCN(Cc3cc4ccccc4o3)C2)o1` (stereo not given), the outcome in assay [1], in assay [2], in assay [3], in assay [4], in assay [5] and in assay [6] was inactive. Further, the result in [7], in [8], in assay [9], in assay [10], in [11] and in assay [12] was inactive. Also, the outcome in [13], in assay [14], in [15], in assay [16] and in assay [17] was inactive.

With `CC(C)Cn1c(O)c(N=NC(=O)c2cccc(S(=O)(=O)N3CCCCC3)c2)c2ccccc21`, the result in [1], in [2], in assay [3], in [5], in assay [6] and in [7] was inactive. For the same compound, the outcome in assay [8], in assay [9], in assay [10], in assay [11], in assay [12] and in assay [13] was inactive. The outcome in assay [14], in assay [15], in [16] and in [17] was inactive. Besides, the potentiation in [4] was 15% (active).

For `C/C(=N/OCO/N=C(/C)c1ccc(F)cc1)c1ccc(F)cc1`, the result in assay [1], in assay [2], in assay [3], in assay [4], in assay [5] and in [6] was inactive. Moreover, the outcome in assay [7], in assay [8], in assay [9], in [10], in assay [11] and in assay [12] was inactive. Besides, the result in assay [13], in [14], in assay [15], in [16] and in assay [17] was inactive.

Take `CCN(CC)CC(=O)Nc1ccccc1SCC(=O)Nc1ccsc1C(=O)OC`: the outcome in assay [1], in assay [2], in assay [3], in [4], in assay [5] and in [6] was inactive. For the same compound, the result in [7], in [8], in [9], in assay [10], in assay [11] and in assay [12] was inactive. Also, the result in assay [13], in assay [14], in assay [15], in assay [16] and in [17] was inactive.

With `CC1CCC2C(C1)c1sc(=O)[nH]c1SC2(C)C` (stereo not given), the outcome in [1], in assay [2], in [3], in assay [4], in [5] and in assay [6] was inactive. For the same compound, the outcome in assay [7], in [8], in assay [9], in [10], in [11] and in assay [12] was inactive. The outcome in [13], in assay [14], in [15], in assay [16] and in [17] was inactive.

Turning to `CCN1C(=O)/C(=C\N2CCCc3ccccc32)SC1=S`, the result in assay [1], in [2], in assay [3], in assay [4], in [5] and in assay [6] was inactive. Moreover, the outcome in assay [7], in assay [8], in [9], in assay [10], in assay [11] and in assay [12] was inactive. Besides, the result in [13], in assay [14], in assay [15], in [16] and in assay [17] was inactive.

As to `CCN1CCN(c2ccc(S(=O)(=O)N3CCCCC3)cc2NC(=O)c2cccc(F)c2)CC1`, the result in assay [1], in assay [2], in assay [3], in assay [4], in assay [5] and in assay [6] was inactive. In addition, the outcome in assay [7], in [8], in assay [9], in assay [10], in [11] and in assay [12] was inactive. The outcome in assay [13], in assay [14], in assay [16] and in assay [17] was inactive. In addition, the potentiation in [15] is 18.4% (active).

Take `CCOC(=O)c1ccc(N=C2C(=S)N(c3ccc(C(=O)OCC)cc3)C(=N)N2/N=C/c2ccccc2)cc1`: the result in [1], in assay [2], in assay [3], in [4], in assay [5] and in [6] was inactive. For the same compound, the result in [7], in [8], in assay [9], in assay [10], in assay [11] and in [12] was inactive. Further, the outcome in assay [13], in assay [14], in assay [15], in assay [16] and in assay [17] was inactive.

Regarding `CCc1c(C)nc2c(-c3ccccc3)c(C)nn2c1Nc1ccc(NC(C)=O)cc1`, the outcome in assay [1], in assay [2], in assay [3], in [5], in [6] and in [7] was inactive. For the same compound, the outcome in assay [8], in assay [9], in assay [10], in [11], in assay [12] and in assay [13] was inactive. Further, the outcome in assay [14], in assay [16] and in [17] was inactive. Moreover, the potentiation was 14% (active) in [4] and 74% (active) in [15].

With `C(#Cc1ccccc1)C[N+]1(CC#Cc2cccc3ccccc23)CCCC1`, the outcome in [1], in [2], in assay [3], in [4], in assay [5] and in assay [6] was inactive. For the same compound, the outcome in [7], in assay [8], in assay [9], in assay [10], in [11] and in assay [12] was inactive. Also, the outcome in assay [13], in assay [14], in assay [15], in [16] and in assay [17] was inactive.

On to `Cc1ccc(C)c(OCCCCN2CCNCC2)c1C`, for which the result in [1], in assay [2], in assay [3], in assay [5], in assay [6] and in [7] was inactive. The result in assay [8], in assay [9], in [10], in [11], in assay [12] and in [13] was inactive. Moreover, the outcome in [14], in assay [16] and in assay [17] was inactive. The potentiation in assay [4] is 9% (active); in [15] it was 29.4% (active).

Take `CC(C)Oc1ccc(CCC(=O)NNC(=S)NCc2ccccc2)cc1`: the result in [1], in assay [2], in [3], in assay [4], in [5] and in [6] was inactive. Besides, the result in assay [7], in assay [8], in assay [9], in assay [10], in [12] and in assay [13] was inactive. Moreover, the outcome in [14], in assay [15], in assay [16] and in assay [17] was inactive. In addition, the activation in assay [11] is 37.5% (active).

With `CC(=O)Nc1nc(-c2ccc3c(c2)CCN3C(=O)C2CC2)c(C)s1`, the result in [1], in assay [2], in [3], in assay [4], in [5] and in [6] was inactive. For the same compound, the result in [7], in assay [8], in assay [9], in [10], in [11] and in [12] was inactive. For the same compound, the result in assay [13], in assay [14], in assay [15], in assay [16] and in assay [17] was inactive.
